G9a inh: qHTS Assay for Inhibitors of Histone Lysine Methyltransferase G9a; G9a H3K9 monomethylation, AlphaScreen, 2 h; Potency, µM (doses to about 102 µM), for inactives: at the highest dose activity, negative = inhibition, most hits filed as inhibitors; hit rate 8.8% among 350,000; AID 504332, 2011; note: % is set by controls: 0 for no effect and ±100 for the full control effect; nearly all actives have a fitted effect of over 75% in size
Target sequence (Q96KQ7 913-1193 limits assumed): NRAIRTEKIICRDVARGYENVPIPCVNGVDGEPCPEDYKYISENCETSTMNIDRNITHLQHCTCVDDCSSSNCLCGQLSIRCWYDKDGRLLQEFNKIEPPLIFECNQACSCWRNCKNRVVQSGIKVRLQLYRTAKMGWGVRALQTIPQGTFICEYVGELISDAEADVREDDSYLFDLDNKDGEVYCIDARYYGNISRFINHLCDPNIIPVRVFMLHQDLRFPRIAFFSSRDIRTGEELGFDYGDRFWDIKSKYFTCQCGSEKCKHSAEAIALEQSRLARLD
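Using a bead-based AlphaScreen, monomethylated H3K9 product from 2 h room-temperature reactions (G9a 20 nM, peptide 500 nM, SAM 20 uM) was detected with 0.5 ug/mL rabbit anti-H3K9me1 antibody.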
PLK1 PBD inh: qHTS for Inhibitors of PLK1-PDB (polo-like kinase 1 - polo-box domain): Primary Screen. hit rate 2.8% among 360,000. Potency, µM, inactives show max response, negative = inhibition, hits mostly inhibitors. Serine/threonine-protein kinase PLK1 (Homo sapiens), P53350. AID 720504, 2013. Plk1 PBD binding of FITC phosphopeptide, fluorescence polarization; note: series mostly up to about 57 µM; % is set by controls: 0 for no effect and ±100 for the full control effect; nearly all actives have a fitted effect of over 65% in size
BAZ2B inh: qHTS Assay for Inhibitors of BAZ2B; AID 504333, 2011; Potency, µM (highest dose often 114 µM), without a hit: at the highest dose activity change, negative = inhibition, most hits filed as inhibitors; hit rate 4.4% among 360,000; Bromodomain adjacent to zinc finger domain protein 2B (Homo sapiens), Q9UIF8; AlphaScreen BAZ2B-H3K14Ac peptide displacement; note: % is set by controls: 0 for no effect and ±100 for the full control effect; nearly all actives have a fitted effect of over 60% in size
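Complex of BAZ2B and biotin-H3K14Ac (50 nM apiece) forms over 30 min at RT, then faces library compounds up to 110 uM for another 30 min; AlphaScreen beads added, 20 min dark incubation, luminescence read.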
JMJD2A Tudor inh: qHTS Assay for Inhibitors of JMJD2A-Tudor Domain; AID 504339, 2011; Lysine-specific demethylase 4A (Homo sapiens), O75164; hit rate 4.4% among 390,000; Potency, µM (highest dose often 114 µM), for inactives: at the highest dose activity change, negative = inhibition, usual class: inhibitors; AlphaScreen JMJD2A-Tudor / H3K4me3 peptide binding; note: % is set by controls: 0 for no effect and ±100 for the full control effect; nearly all actives have a fitted effect of over 50% in size
VDR inhibitor: Inhibitors of the vitamin D receptor (VDR): qHTS. VDR-SRC2-3 peptide fluorescence polarization, 2 h. Vitamin D3 receptor (Homo sapiens), P11473. Potency, µM, inactives show max response, negative = inhibition, most hits filed as inhibitors. hit rate 0.93% among 400,000; note: % is set by controls: 0 for no effect and ±100 for the full control effect
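VDR–SRC2-3 interaction, FP format. Cmpds 23 nl via pintool, brief spin, 2 h ambient incubation.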
HP1b binding inh: HTS for Inhibitors of HP1-beta Chromodomain Interactions with Methylated Histone Tails. hit rate 0.56% among 390,000. Chromobox protein homolog 1 (Homo sapiens), P83916. AlphaScreen HP1-beta / biotin-H3K9me3 peptide binding. Potency, µM (doses to about 114 µM), without a hit: top-dose activity change, negative = inhibition, most hits filed as inhibitors; note: nearly all actives have a fitted effect of over 70% in size
Target sequence (P83916 whole entry, looked up): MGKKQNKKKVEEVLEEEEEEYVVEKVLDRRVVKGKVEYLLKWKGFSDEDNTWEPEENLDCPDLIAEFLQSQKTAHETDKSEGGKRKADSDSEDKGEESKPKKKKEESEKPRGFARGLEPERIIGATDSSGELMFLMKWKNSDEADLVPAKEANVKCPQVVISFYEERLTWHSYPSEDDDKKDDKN
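Compound inhibition of the preformed complex between 50 nM HP1-beta and 50 nM biotinylated H3K9me3 peptide was read by AlphaScreen. Buffer was PBS pH 7.4 with 0.01% Tween-20. Incubations ran 30 min at room temperature, with 10 ug/mL donor/acceptor beads.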
The depositor's hits bear a star; ? = inconclusive; . = no result shown; [ ] = remark or other dose. This is a sample that favours compounds with a hit; in the whole collection about 11% have one here. Calls come from the whole dose curve; as a rule, active = well fitted curve in the direction sought with a large enough effect; inconclusive = small, poorly fitted or top-dose-only effect, or another doubt; inactive = no such curve, though single readings can be large; an effect the other way counts as inactive or inconclusive. Potency is the fitted concentration of half-maximal effect.

SMILES	G9a inh	PLK1 PBD inh	BAZ2B inh	JMJD2A Tudor inh	VDR inhibitor	HP1b binding inh
C#CCOCCOCCOCCNc1nc(N2CCOCC2)nc(N2CCN(C(=O)[C@H](Cc3cc4ccccc4[nH]3)n3cc([C@@H](N)Cc4ccc(O)cc4)nn3)CC2)n1	?	27µM*	?	?	-19%	-7%
COc1cccc(C(=O)Nc2nnc(-c3cccs3)s2)c1	10µM*	-16%	-4%	3%	0%	9%
Cc1c(Cl)c(C(=O)NNC(=S)Nc2ccccc2)nn1C	3.5µM*	-7%	8%	-12%	-7%	29%
O=C(NCc1ccccc1)NC1(C(=O)N2CCN(c3ncccn3)CC2)CCCCC1	-26%	27µM*	-1%	-18%[11.4 µM]	-2%	-12%
BrC(/C=N/N1CCN(Cc2ccccc2)CC1)=C/c1ccccc1	?	-10%	?	40µM*	-24%	-18%
CN=c1sc2c(n1C)C(=O)c1ccccc1C2=O	.	-25%	.	?	?	?
C=CCc1cc(OC)ccc1OCCN1CC(C)OC(C)C1 (stereo unspecified)	7.1µM*	-3%	28µM*	5µM*	0%	?
CCn1c(CSCc2ccc(F)cc2)nnc1SCC(=O)NCc1ccccc1	-11%[12.7 µM]	-6%	11%	-16%	-2%	50%
CN(C)c1ccc(C(CNS(=O)(=O)c2ccc(F)cc2)N2CCCC2)cc1 (stereo unspecified)	-6%[59 µM]	.	?	?	3%	10%
COc1ccc(NC(=O)Cn2c(=O)n(-c3ccc(OC)cc3OC)c(=O)c3c(C)c(C)sc32)cc1	-8%	-1%	-22%	-8%	-11%	32%
Cc1onc(-c2ccccc2)c1C(=O)NCc1ccco1	50µM*	-12%	8%	-11%	-12%	22%
N#C/C(=C/c1ccc(C(=O)O)cc1)C(=O)NCc1ccccc1	?	-1%	-4%	-12%	-23%	17%
O=C(CSC1=NCCS1)Nc1nc2c(s1)CCCC2	40µM*	?	?	-35%	?	-10%
COc1cccc(CNc2cccc(C(F)(F)F)c2)c1O	3%	7%	.	-16%	6%	44%
O=C(Nc1cccc(C(F)(F)F)c1)Nc1cccs1	-42%[59 µM]	.	-8%	-26%	2%	-23%
CCNc1nc(NCC)n2c(SCC(=O)Nc3ccc(CC)cc3)nnc2n1	2.5µM*	6.7µM*	-33%	?	50µM*	?
COc1ccc(N2CCN(CCNC(=O)CCS(=O)(=O)c3cccc4nsnc34)CC2)cc1	45µM*	.	?	.	.	.
O=S(=O)(c1cccc(S(=O)(=O)N2CCC(Cc3ccccc3)CC2)c1)N1CCOCC1	?	27µM*	-3%	-5%[11.4 µM]	4%	-6%
COc1cc(-c2noc(C)c2C(=O)NCCc2cccs2)cc(OC)c1OC	.	-2%	.	-7%	-13%	46%
CC(=O)NCCN=C(C)c1sc2ccccc2c1O	18µM*	-12%	-6%	-23%	4%	-5%
C=CCc1ccc(OCCOCCN(C)C)c(OC)c1	4µM*	-4%	?	1.6µM*	4%	?
Cc1cccc(NC(=S)N/N=C/c2c[nH]c3ccccc23)c1	-21%[59 µM]	-13%	50µM*	?	-11%	?
CN(C(=O)c1cccc(NC(=O)Cc2cccc(NC(=O)C3CCN(C(=O)C4CCCCC4)CC3)c2)c1)C1CCC1	.	-9%	.	-20%	-2%	14%
Cc1ccc2nc(-c3ccc(N4C(=N)SC5CS(=O)(=O)CC54)cc3)sc2c1 (stereo unspecified)	?	-6%	6%	-4%	-3%	33%
CN(C)S(=O)(=O)c1cccc(NC(=S)N/N=C/c2ccco2)c1	-25%	-11%	-28%	-33%	15%	-5%

Source: PubChem
